Source: PubChem (National Center for Advancing Translational Sciences (NCATS))
BAZ2B inh – BAZ2B (human) inhibition; actives 4.4% (n = 360,000); Q9UIF8; AID 504333; Potency, µM (highest dose often 114 µM), inactives show top-dose activity change, negative = inhibition, hits mostly inhibitors; AlphaScreen BAZ2B-H3K14Ac peptide displacement; further: on the % scale 0 is the no-effect control and ±100 the full control effect; nearly all actives have a fitted effect of over 60% in size
Target sequence (Q9UIF8 whole entry, looked up): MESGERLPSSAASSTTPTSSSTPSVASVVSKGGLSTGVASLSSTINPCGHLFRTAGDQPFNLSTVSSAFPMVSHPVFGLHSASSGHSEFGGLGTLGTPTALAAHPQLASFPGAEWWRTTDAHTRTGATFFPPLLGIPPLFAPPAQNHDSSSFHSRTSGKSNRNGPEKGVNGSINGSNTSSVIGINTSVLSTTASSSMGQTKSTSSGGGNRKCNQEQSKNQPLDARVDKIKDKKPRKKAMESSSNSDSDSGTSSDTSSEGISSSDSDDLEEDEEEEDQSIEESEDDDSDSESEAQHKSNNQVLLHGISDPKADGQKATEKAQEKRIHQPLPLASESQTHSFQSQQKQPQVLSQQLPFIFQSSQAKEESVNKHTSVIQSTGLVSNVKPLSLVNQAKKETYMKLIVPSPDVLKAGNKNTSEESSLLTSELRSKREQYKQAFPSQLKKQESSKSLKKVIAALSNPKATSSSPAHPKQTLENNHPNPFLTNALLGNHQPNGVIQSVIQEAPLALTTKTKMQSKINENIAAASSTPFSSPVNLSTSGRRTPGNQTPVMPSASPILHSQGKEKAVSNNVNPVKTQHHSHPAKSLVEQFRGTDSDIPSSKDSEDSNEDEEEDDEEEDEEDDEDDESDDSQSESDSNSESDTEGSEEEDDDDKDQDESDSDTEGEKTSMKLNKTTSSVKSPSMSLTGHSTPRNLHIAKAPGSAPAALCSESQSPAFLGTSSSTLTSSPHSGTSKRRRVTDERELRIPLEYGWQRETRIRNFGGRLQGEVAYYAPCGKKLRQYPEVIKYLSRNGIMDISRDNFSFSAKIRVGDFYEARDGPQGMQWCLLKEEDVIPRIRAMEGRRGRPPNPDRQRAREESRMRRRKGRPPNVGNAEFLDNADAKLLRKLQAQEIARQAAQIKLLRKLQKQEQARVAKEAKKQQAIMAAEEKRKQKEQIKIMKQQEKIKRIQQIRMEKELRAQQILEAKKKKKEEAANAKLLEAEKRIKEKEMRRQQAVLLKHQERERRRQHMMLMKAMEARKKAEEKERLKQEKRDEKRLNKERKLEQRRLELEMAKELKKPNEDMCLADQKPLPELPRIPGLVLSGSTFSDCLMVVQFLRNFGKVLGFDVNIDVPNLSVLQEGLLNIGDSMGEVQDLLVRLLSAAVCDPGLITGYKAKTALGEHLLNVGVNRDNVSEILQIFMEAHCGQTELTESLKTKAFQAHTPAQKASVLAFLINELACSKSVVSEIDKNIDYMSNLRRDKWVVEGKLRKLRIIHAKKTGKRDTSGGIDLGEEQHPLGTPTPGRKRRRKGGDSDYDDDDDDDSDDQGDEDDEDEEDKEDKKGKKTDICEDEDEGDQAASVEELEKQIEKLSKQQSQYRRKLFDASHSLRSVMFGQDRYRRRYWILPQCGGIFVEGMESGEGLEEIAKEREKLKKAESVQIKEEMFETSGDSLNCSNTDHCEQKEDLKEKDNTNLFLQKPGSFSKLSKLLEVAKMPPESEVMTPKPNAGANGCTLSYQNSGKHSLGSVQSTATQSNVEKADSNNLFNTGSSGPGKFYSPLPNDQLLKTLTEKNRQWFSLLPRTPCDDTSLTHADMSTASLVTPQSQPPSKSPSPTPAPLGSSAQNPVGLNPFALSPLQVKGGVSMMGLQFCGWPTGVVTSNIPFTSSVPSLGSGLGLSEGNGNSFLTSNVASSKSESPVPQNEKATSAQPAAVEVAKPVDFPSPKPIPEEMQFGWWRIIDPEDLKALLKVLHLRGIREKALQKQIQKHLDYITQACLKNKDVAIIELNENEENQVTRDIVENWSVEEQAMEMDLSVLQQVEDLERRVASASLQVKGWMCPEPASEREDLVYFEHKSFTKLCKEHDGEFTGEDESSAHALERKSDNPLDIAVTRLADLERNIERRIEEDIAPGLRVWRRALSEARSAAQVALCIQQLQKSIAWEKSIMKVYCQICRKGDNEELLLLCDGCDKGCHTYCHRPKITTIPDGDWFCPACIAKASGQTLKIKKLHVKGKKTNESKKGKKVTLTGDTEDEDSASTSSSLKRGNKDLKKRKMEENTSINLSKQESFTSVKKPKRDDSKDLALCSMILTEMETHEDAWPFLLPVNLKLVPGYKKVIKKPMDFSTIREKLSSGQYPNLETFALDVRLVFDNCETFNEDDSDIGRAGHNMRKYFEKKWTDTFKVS
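Compounds, titrated to a top concentration of 110 uM, were incubated 30 min at room temperature with preformed BAZ2B/acetyl-K14 H3 peptide complex (50 nM each). Proximity signal was measured by AlphaScreen after 20 min with beads.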
G9a block – G9a (human) methyltransferase inhibition. Q96KQ7. G9a H3K9 monomethylation, AlphaScreen, 2 h. Potency, µM (highest dose often 102 µM), for inactives: at the top dose activity, negative = inhibition, usual class: inhibitors. actives 8.8% (n = 350,000). AID 504332; further: on the % scale 0 is the no-effect control and ±100 the full control effect; nearly all actives have a fitted effect of over 75% in size
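AlphaScreen read-out: biotin-H3K9 peptide (500 nM) methylation by 20 nM enzyme with 20 uM SAM, 2 h at room temperature after 15 min compound preincubation; anti-monomethyl H3K9 antibody plus donor/acceptor beads, 10 min dark.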
HP1b chromo inh – inhibitors of HP1-beta chromodomain binding to methylated histone tails; AlphaScreen HP1-beta / biotin-H3K9me3 peptide binding; Potency, µM (top dose mostly 114 µM), without a hit: at the top dose activity change, negative = inhibition, actives largely listed as inhibitors; actives 0.56% (n = 390,000); further: nearly all actives have a fitted effect of over 70% in size
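HP1-beta protein (50 nM final) preincubated 30 min at room temperature with biotinylated H3(1-18)K9me3 peptide (50 nM) in PBS pH 7.4, 0.01% Tween-20, then compound added for 30 min. AlphaScreen streptavidin donor/nickel chelate acceptor beads (10 ug/mL final), 30 min dark, luminescence read.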
JMJD2A Tudor – inhibitors of human JMJD2A Tudor domain; actives 4.4% (n = 390,000); AlphaScreen JMJD2A-Tudor / H3K4me3 peptide binding; O75164; Potency, µM (doses to about 114 µM), for inactives: top-dose activity change, negative = inhibition, hits mostly inhibitors; further: on the % scale 0 is the no-effect control and ±100 the full control effect; nearly all actives have a fitted effect of over 50% in size
GLS inhibitor – inhibitors of human glutaminase (GLS). O94925. GLS enzymatic activity, qHTS titration. Potency, µM (titrated, usually from 45.5 µM), for inactives: at the highest dose activity change, negative = inhibition, hits mostly inhibitors. actives 0.21% (n = 410,000); further: on the % scale 0 is the no-effect control and ±100 the full control effect
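Coupled fluorescence readout: glutamate oxidase/HRP/Amplex Red detect glutamate formed by hKGA from L-glutamine (1 mM solution added). Buffer 45 mM KH2PO4 pH 8.2, 0.02% Tween-20; reads at t0 and 30 min RT.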
* = called active by the depositor; ? = inconclusive; · = no result shown; [ ] = dose if it differs, or a comment. Hits are enriched below; roughly 10% of the tested compounds scored in any of these assays. The call rests on the fitted dose curve; in most records, active means well fitted curve in the direction sought with a large enough effect; inconclusive means small, poorly fitted or top-dose-only effect, or another doubt; inactive means no such curve, though single readings can be large; an effect the other way counts as inactive or inconclusive. Potency means the concentration at half of the fitted maximal effect.

SMILES | BAZ2B inh | G9a block | HP1b chromo inh | JMJD2A Tudor | GLS inhibitor
CCOC(=O)C1CCN(Cc2ccccc2C)CC1 | 56.2µM* | ? | 16.6% | -5.0% | 28.0%
Cn1c(=O)c2c([nH]c(=O)n2Cc2ccc(Cl)cc2Cl)n(C)c1=O | 3.2% | -3.7%[59 µM] | 52.2% | 3.8% | 5.2%
Cc1ccc(N2CCN(CC(O)COc3ccccc3)CC2)cc1 (stereo not given) | ? | -19.3% | 13.8% | -24.7% | 20.7%
COc1ccc(C(=O)NCCS(=O)(=O)NCc2ccco2)cc1 | -19.4% | ? | 28.3% | -18.9% | -4.1%
CCOC(=O)c1sc(NNC(=O)c2ccc(C)cc2)nc1C | -3.1% | ? | 38.4% | -12.4% | 1.26µM*
CC(=O)Nc1ccc(NC(=O)C(C)OC(=O)c2cccc(S(=O)(=O)N3CCCC3)c2)cc1 (stereo not given) | 1.8% | 39.8µM* | 19.6% | -8.2% | -12.0%
C=C(C)C(=O)Nc1cccc(C2=NOC3(C2)C[C@@H](C(N)=O)N(C(=O)c2cc([N+](=O)[O-])cc([N+](=O)[O-])c2C)C3)c1 (stereo not given in full) | 28.2µM* | ? | 6.31µM* | 17.8µM* | ?
COC(=O)[C@@]1(Cc2ccc(F)cc2)[C@H]2c3cc(C(=O)N(C)C)n(Cc4ccc(OC(F)(F)F)cc4)c3C[C@H]2CN1C(=O)c1ccccc1 | -37.8% | 50.1µM* | · | · | ·
N#CC1=C2SCN(C3CCCCC3)CN2C(=O)CC1c1ccc(Br)cc1 (stereo not given) | · | 2.82µM* | ? | 15.8µM* | 12.7%
COc1ccc(C(=O)Nc2nc3n(n2)C(c2ccccc2)C=C(c2ccccc2)N3)cc1 (stereo not given) | 22.4µM* | 25.1µM* | 38.9% | 79.4µM* | 4.3%
O=C(O)[C@@H](O)[C@@H](O)[C@@H](O)[C@@H](O)C(=O)O (tested in a mixture with another compound) | · | 10.0%[21.5 µM] | · | · | 11.3%
COc1ccc(OC)c2sc(N3CCN(C(=O)C(C)(C)C)CC3)nc12 | -8.8% | -29.1%[59 µM] | 15.3% | -16.2% | 6.0%
Cc1ccc(N2C(=O)C3C4C=CC(CNC(=S)N5CCN(c6ccccc6)CC5)(O4)C3C2=O)cc1 (stereo not given) | · | 2.24µM* | ? | ? | 4.1%
CC(C)C[C@@H](CN)NC(=O)c1nc[nH]c1C(=O)N[C@@H](Cc1ccccc1)C(=O)CNC[C@H](C)NC(=O)c1nc[nH]c1C(=O)N[C@@H](C)C(=O)O | · | · | 56.3% | 79.4µM* | -23.3%
O=C(CSc1n[nH]c(=O)[nH]c1=O)c1cccc([N+](=O)[O-])c1 | ? | 31.6µM* | 50.4% | -28.1% | 20.5%
CC(C)C1O/C(=N/C(=O)Nc2ccc(Cl)c(Cl)c2)NC1=O (stereo not given) | -1.6% | 3.9%[59 µM] | 31.5% | -6.8% | 16.7%
COc1ccc(OCc2cc(C(=O)O)c(C)o2)cc1 | 79.4µM* | 44.7µM* | · | · | ·
CC(C)C[C@@H](CNCC(=O)[C@H](CC(C)C)NC(=O)c1[nH]cnc1C(=O)N[C@H](CN)CC(C)C)NC(=O)c1nc[nH]c1C(=O)N[C@@H](Cc1ccccc1)C(=O)O | · | · | 21.7% | ? | -13.2%
Cc1ccc(Cl)cc1N1CCN(C(c2ccc(F)cc2)c2nnc(-c3ccccc3)o2)CC1 (stereo not given) | -18.9% | ? | 11.8% | ? | -2.0%
CC(=O)Nc1ccc(NC(=O)COC(=O)c2ccccc2SCC(=O)N2CCCC2)cc1 | 4.2% | 17.8µM* | 25.1% | -23.3% | 2.6%
O=C(CSc1nnc(Nc2ccccc2)s1)Nc1ccc(S(=O)(=O)N2CCOCC2)cc1 | -1.0% | 8.91µM* | 21.3% | -10.8% | 11.4%
CCCn1c(=O)[nH]c(=O)c2c1nc(-c1ccc(OC(F)(F)C(F)C(F)(F)F)cc1)n2CCOC (stereo not given) | 9.1% | 25.1µM* | 52.9% | -4.5% | 1.5%
CCCCSc1n[nH]c(=S)c2nc[nH]c12 | · | · | -19.3%[57 µM] | -53.1% | ?
Cn1cncc1CNc1ncnc2ccc(-c3ccc4c(c3)OCO4)cc12 | · | · | · | 56.2µM* | ·
CCOC(=O)C1CCN(C(=O)c2oc3ccc(S(=O)(=O)N4CC(C)CC(C)C4)cc3c2C)CC1 (stereo not given) | -1.2% | 14.1µM* | 14.2% | -5.3% | -11.4%
SMILES | BAZ2B inh | G9a block | HP1b chromo inh | JMJD2A Tudor | GLS inhibitor
O=c1cnc2cnc(Oc3ccccc3)nc2n1Cc1ccc(F)cc1 | · | -2.1%[12.7 µM] | · | · | ·
CCN(CC)C(=O)c1sc(NC(=O)c2cc(-c3ccc(C)s3)nc3ccccc23)c(C(=O)OC)c1C | 1.1% | 39.8µM* | -11.1% | 3.5% | -4.3%
O=C(O)c1cccc(S(=O)(=O)N2CCCC2)c1 | -4.0% | ? | 14.3% | -16.5% | 5.3%
COc1cccc(-c2nccc(NCc3ccccc3)n2)c1 | · | 13.0%[0.501 µM] | · | · | ·
Cc1nn(-c2ccccc2)c(C)c1/C=N\NS(=O)(=O)c1ccc(Cl)cc1 | -6.2% | 3.16µM* | 25.8% | -31.3% | 1.0%
CC1(C)CC(=O)C(C(C2=C(O)CC(C)(C)CC2=O)c2ccc(Br)s2)C(=O)C1 (stereo not given) | -6.9% | ? | 15.2% | -14.2% | -16.4%
COc1ccc(CNC(=O)COC(=O)C2CC2C)cc1OC (stereo not given) | 7.9% | 14.1µM* | 22.8% | -7.6% | -8.3%
Cc1ccccc1C(=O)Nc1cccc(-c2cn3cccnc3n2)c1 | 2.8% | 3.4%[59 µM] | 27.5%[57 µM] | -20.0% | 1.7%
Cc1ccc(/C=C/C(=O)c2ccccc2O)cc1 | ? | · | ? | -26.9% | 2.9%
CCOC(=O)C1CCN(CC(=O)N2CCc3ccccc32)CC1 | 1.0% | 22.7% | -0.3% | -11.2% | 0.7%
O=C(OCN1C(=O)c2ccccc2C1=O)c1cc(S(=O)(=O)N2CCOCC2)ccc1F | -3.6% | -41.7% | 21.4% | -12.4% | 9.5%
COC(=O)c1ccccc1S(=O)(=O)N1CCC(C(=O)OCC(=O)NC2CCCCC2C)CC1 (stereo not given) | 8.6% | 20µM* | 27.8% | -7.5% | -1.7%
CSc1nnc(NC(=O)c2ccc(S(=O)(=O)N3CCOCC3)cc2)s1 | -4.0% | 10µM* | 55.8% | 5.1% | 2.6%
COc1cccc(-n2c(Cc3cc(=O)[nH]c(=O)[nH]3)nnc2SCc2cccnc2)c1 | 14.7% | 50.1µM* | 69.5% | -2.8% | 1.0%
Cc1ccc(-c2cc(-c3ccc(F)cc3)nc(N)c2C#N)o1 | -2.7% | 2.51µM* | 45.3% | -3.7% | 5.5%
Cc1ccsc1C(=O)OCC(=O)N1CC(C)CC(C)C1 (stereo not given) | · | · | 29.9% | 0.7% | -3.5%
O=C(N/N=C/C(Cl)=C/c1ccccc1)c1ccco1 | -3.6% | · | -20.3% | -18.9% | 11.6%
COc1ccc(OC)c(S(=O)(=O)N2CCN(S(=O)(=O)c3ccc4c(c3)OCCO4)CC2)c1 | · | · | · | -13.0% | ·
COc1cc(Cl)c(S(=O)(=O)NCCc2c(C)[nH]c3c(C)cccc23)cc1Cl | 31.6µM* | -27.0%[59 µM] | -21.2% | 50.1µM* | 2.6%
O=C(c1ccco1)N1CCN(CCOCCOc2cccc3ccccc23)CC1 | ? | ? | 20.4% | -23.3% | 3.7%
O=C(CCl)N1N=C(c2ccco2)CC1c1ccco1 (stereo not given) | 44.7µM* | 50.1µM* | 50.1µM* | 44.7µM* | ?
Cc1cccc(C)c1NC(=O)Cn1nnc(C(=O)Nc2c(C)cccc2C)c1N | · | 0.5%[59 µM] | 14.7% | -8.0% | 0.3%
O=C(NC(=S)N1CCN(c2ccccn2)CC1)c1ccccc1 | -7.8% | 39.8µM* | 12.1% | -13.9% | 23.3%
CCOc1ccc(-c2nonc2NC(=O)c2oc3cc(Br)ccc3c2C)cc1 | -3.4% | 0.7%[59 µM] | 46.8% | 39.8µM* | -11.9%
